Experimental data as given in PubChem BioAssay.
Inconclusive results are not listed. The source made the active and inactive calls. Unless noted, no stated cut-off is given here; in the data, active means response above about 15%; inactive means the rest. Square brackets hold non-standard residues; d marks the D form. Peptide text beside a SMILES is read from it. ξ: configuration not given here. ξV = CC(C)C(N)C(=O)O

Legend:
[1] = yeast TOR pathway RPL19A-GFP modulators, primary screen, cell-based, S. cerevisiae, multiplex flow cytometry (AID 1862; in the data active means percent of DMSO control GFP below about 86%;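 further: lower values mimic rapamycin by blocking the RPL19A rise seen in DMSO cells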); conditions: S. cerevisiae RPL19A-GFP strain, flow cytometry fluorescence, 3 h; at 10 µM; stronger effect = lower value
[2] = modulators of MEP2-GFP levels in yeast, primary screen, S. cerevisiae, multiplex flow cytometry (AID 1867;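 active means GFP response, as percent of the DMSO control, above the screen-wide mean plus 3 SD, about 139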;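 further: median GFP channel fluorescence of barcode-gated MEP2-GFP cells measured by flow cytometry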); conditions: S. cerevisiae MEP2-GFP strain, 3 h, at 10 µM, stronger effect = higher value, 100% means same as DMSO wells
[3] = modulators of CIT2-GFP expression in yeast, primary screen, S. cerevisiae, GFP fusion, multiplex flow cytometry (AID 1870;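 active means percent response above a set limit, the screen-wide mean plus 3 SD, cut at about 130% in these data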;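 further: barcoded CIT2-GFP strain pooled with four other GFP strains with rapamycin as positive control; median GFP fluorescence per well over plate mean of DMSO wells so 100% = DMSO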); conditions: 3 h, at 10 µM, stronger effect = higher value
[4] = modulators of LAP4-GFP expression in yeast, primary screen, S. cerevisiae, multiplex flow cytometry (AID 1873;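 active means GFP signal, as percent of the solvent control, above the screen mean plus 3 SD, about 149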); conditions: 3 h, at 10 µM, stronger effect = higher value
[5] = modulators of AGP1-GFP expression in yeast TOR pathway, primary screen, cell-based, multiplex flow cytometry, S. cerevisiae (AID 1887;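 active means GFP signal above the screen-wide mean plus 3 SD, that is over about 124.5% of the solvent control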;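 further: AGP1-GFP fusion strain of S. cerevisiae within a five-strain barcoded multiplex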); conditions: 3 h, at 10 µM, stronger effect = higher value
[6] = inhibitors of CD8+ T cell-vesicle binding, pilot screen, LFA-1/ICAM-1 modulator project, MLPCN validation set, flow cytometry (AID 2523;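 active means response below a set limit, under 55% cells CD8-positive and vesicle-bound, and CD8 cells' 90th-percentile brightness under 279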;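 on vesicle binding response: mean PE anti-B7-1 fluorescence of CD8+ cells relative to row control; 100% = QL9-loaded vesicles with DMSO vehicle in the same plate row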); conditions: 2C mouse CD8+ T cells, at 7 µM, stronger effect = lower value; double positive events: measured here: CD8+/vesicle+ event percentage
[7] = biological target: Integrin beta-1 (Homo sapiens) + Integrin alpha-4 (Homo sapiens) (UniProt P13612+P05556); assay: inhibition of HUTS-21 binding to VLA-4, pilot screen, VLA-4 allosteric modulator project, U937 cells, HUTS-21 mAb, flow cytometry, validation set (AID 2674;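 active means inhibition above 50%, about 3 SD of the validation set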;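 further: antibody binding induced by the VLA-4 ligand LDV present at three times its Kd; 0% = LDV ligand with antibody and no compound and 100% = antibody without LDV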); conditions: HUTS-21 LIBS mAb binding, at 6.7 µM, stronger effect = higher value, binding induced by LDV ligand
[8] = superoxide lowering in aged yeast cells, pilot screen, validation compound set (AID 2706;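 active means superoxide response below 65% of plate, a cut near 3 SD across the whole screen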;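 further: yeast exposed to compound for one week at 30 degrees C before staining; 100% = mean of all compound wells on the same plate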); conditions: S. cerevisiae aging, superoxide DHE fluorescence; at 10 µM; stronger effect = lower value
[9] = biological target: Beta-adrenergic receptor kinase 1 (Homo sapiens) (UniProt P25098); assay: GRK2 binders displacing RNA aptamer, biochemical, validation, human GRK2, bead flow cytometry (AID 488806;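 active means aptamer binding inhibition above 30%, about 3 SD of noise from non-fluorescent compounds; inactive means inhibition at or below 30%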); conditions: bead-bound GRK2, FAM-aptamer displacement, at 10 µM, stronger effect = higher value
[10] = biological target: Beta-2 adrenergic receptor (Homo sapiens) (UniProt P07550); assay: beta2AR agonists driving receptor internalization, pilot screen, cell-based, FAP fluorogen, flow cytometry, validation set (AID 504459;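 active means percent response above 42, roughly 3 SD of non-fluorescent test compounds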;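 further: agonist-driven loss of surface beta2AR via internalization measured by FAP dye flow cytometry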); conditions: Am2.2-beta2AR cells, FAP surface receptor flow cytometry; at 10 µM; stronger effect = higher value
[11] = biological target: AP-2 complex subunit beta (Homo sapiens) (UniProt P63010); assay: inhibitors of arrestin peptide binding to AP2, pilot screen, biochemical, validation set, GST-AP2 beads, flow cytometry (AID 504541;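 active means inhibition above 54%, about 3 SD of non-fluorescent compounds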;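 further: AP2 carries R879A mutation and is captured from E. coli lysate; bead-bound FITC arrestin peptide fluorescence measuring arrestin peptide binding to AP2; 0% = DMSO wells and 100% = excess unlabeled arrestin peptide control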); conditions: FITC arrestin peptide, at 10 µM, stronger effect = higher value, AP2 beta2 appendage fragment, R879A mutant
[12] = yeast V-ATPase proton transport modulators, S. cerevisiae, pHLuorin, HTS validation (AID 504600);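 further: plate controls were DMSO for no effect and reference compound for full effect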; conditions: S. cerevisiae pHLuorin cytosolic pH, at 10 µM, stronger effect = higher value
[13] = tested on: anti-desmoglein-3 scFv antibody binding to human DSG3; assay: inhibitors of anti-DSG3 scFv binding to DSG3, pilot screen, biochemical, validation compound set, bead-based, flow cytometry (AID 588368;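 active means binding below the plate cutoff, the plate median minus 3 SD, with a reading above zero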;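 further: signal is the median channel fluorescence of bead-bound GFP antibody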); conditions: Protein G beads, DSG3-Fc, scFv-GFP binding, at 10 µM, stronger effect = lower value
[14] = inhibitors of fungal efflux pumps CDR1, CDR2, MDR1, pilot screen, validation compound set, multiplex, phenotypic (AID 588506;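 active means efflux inhibition above 0.42, the validation set average plus 4 SD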;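 further: Nile Red retained in cells so higher fluorescence means more efflux inhibition; 0 = negative control wells and 1 = enniatin B 25 µM full block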); conditions: S. cerevisiae pump-expressing triplex, Nile Red efflux flow cytometry; at 10 µM; stronger effect = higher value; the pumps come from Candida albicans
[15] = biological target: ATP-binding cassette sub-family B member 6 (Homo sapiens) (UniProt Q9NP58); assay: ABCB6 transporter inhibitors, pilot screen, K562-ABCB6 cells, flow cytometry, validation set (AID 588550;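 active means inhibition above the screen-wide mean plus 3 SD, about 51%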;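 further: 0% = DMSO wells and 100% = benzethonium chloride 70 µM positive control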); conditions: K562-ABCB6 porphyrin accumulation, 1 h, at 10 µM, stronger effect = higher value
[16] = promoters of myeloid differentiation in arrested cells, primary screen, cell-based, GFP/MAC1 double positive, flow cytometry, validation set (AID 588685;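 active means differentiation response of at least 50%, scaled between solvent and reference control, from cells with both markers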;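 further: compound exposure lasts four days before antibody staining and flow analysis; 0% = DMSO wells and 100% = 5 µM fulvestrant positive control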); conditions: ER-HoxA9 marrow cells, stronger effect = higher value, normalized: vehicle 0, fulvestrant 100

Beta-2 adrenergic receptor (Homo sapiens), sequence (P07550 whole entry, looked up): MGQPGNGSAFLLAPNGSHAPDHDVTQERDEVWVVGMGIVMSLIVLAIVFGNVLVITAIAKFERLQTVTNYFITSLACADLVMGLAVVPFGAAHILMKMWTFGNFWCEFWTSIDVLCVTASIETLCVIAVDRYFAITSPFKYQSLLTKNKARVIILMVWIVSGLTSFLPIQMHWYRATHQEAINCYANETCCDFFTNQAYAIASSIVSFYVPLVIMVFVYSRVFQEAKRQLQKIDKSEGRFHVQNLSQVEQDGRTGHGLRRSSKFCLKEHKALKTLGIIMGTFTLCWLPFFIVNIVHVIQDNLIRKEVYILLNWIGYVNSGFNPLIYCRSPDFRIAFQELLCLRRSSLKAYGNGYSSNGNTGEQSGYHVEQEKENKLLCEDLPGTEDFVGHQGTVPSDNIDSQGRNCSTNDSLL
AP-2 complex subunit beta (Homo sapiens), sequence (P63010 whole entry, looked up, the tested form may be a part, one chain of several): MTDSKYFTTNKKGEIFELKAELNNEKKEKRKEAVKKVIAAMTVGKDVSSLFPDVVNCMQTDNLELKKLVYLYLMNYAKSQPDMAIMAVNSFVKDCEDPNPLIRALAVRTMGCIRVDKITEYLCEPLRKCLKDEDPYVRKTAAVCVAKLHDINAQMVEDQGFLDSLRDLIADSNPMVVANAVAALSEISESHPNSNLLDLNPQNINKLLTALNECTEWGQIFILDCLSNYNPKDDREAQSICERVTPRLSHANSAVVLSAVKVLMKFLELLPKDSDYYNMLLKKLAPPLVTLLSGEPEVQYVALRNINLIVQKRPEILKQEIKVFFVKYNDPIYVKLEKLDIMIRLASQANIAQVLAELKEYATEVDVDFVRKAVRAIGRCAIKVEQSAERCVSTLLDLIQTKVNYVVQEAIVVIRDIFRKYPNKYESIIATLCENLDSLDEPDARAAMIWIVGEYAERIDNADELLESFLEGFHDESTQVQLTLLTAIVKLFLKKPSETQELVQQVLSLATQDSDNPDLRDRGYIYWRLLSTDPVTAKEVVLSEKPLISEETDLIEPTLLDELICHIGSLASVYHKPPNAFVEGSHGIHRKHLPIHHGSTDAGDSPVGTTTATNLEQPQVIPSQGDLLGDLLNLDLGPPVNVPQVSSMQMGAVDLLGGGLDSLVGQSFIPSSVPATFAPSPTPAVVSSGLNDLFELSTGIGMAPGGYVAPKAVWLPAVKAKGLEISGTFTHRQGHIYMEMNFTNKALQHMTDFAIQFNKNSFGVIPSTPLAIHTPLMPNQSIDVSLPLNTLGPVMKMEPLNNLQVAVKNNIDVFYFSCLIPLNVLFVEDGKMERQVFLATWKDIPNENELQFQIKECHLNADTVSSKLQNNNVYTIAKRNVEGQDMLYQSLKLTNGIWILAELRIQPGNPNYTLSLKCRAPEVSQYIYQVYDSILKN
ATP-binding cassette sub-family B member 6 (Homo sapiens), sequence (Q9NP58 whole entry, looked up): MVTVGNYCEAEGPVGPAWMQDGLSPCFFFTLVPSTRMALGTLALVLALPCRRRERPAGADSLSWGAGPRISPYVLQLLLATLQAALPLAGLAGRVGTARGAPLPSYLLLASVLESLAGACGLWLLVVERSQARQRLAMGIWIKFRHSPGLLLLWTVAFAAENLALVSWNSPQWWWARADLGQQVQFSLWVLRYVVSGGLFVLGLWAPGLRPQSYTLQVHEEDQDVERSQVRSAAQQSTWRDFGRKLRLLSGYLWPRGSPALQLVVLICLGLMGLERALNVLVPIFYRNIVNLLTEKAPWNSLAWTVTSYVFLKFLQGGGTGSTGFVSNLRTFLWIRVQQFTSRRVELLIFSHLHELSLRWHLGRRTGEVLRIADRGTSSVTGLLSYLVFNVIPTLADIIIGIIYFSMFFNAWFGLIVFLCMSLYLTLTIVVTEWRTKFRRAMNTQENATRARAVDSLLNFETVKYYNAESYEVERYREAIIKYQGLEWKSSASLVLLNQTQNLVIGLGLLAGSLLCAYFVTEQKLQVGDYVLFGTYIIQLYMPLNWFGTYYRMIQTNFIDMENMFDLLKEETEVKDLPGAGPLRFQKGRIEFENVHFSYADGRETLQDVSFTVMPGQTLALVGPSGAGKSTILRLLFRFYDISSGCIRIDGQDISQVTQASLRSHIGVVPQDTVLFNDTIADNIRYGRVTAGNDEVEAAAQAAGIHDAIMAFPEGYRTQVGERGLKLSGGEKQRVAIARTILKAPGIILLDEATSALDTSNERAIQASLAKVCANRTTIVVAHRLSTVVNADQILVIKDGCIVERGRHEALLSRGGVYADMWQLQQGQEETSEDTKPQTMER
Integrin beta-1 (Homo sapiens) + Integrin alpha-4 (Homo sapiens), sequence (P05556 whole entry, looked up): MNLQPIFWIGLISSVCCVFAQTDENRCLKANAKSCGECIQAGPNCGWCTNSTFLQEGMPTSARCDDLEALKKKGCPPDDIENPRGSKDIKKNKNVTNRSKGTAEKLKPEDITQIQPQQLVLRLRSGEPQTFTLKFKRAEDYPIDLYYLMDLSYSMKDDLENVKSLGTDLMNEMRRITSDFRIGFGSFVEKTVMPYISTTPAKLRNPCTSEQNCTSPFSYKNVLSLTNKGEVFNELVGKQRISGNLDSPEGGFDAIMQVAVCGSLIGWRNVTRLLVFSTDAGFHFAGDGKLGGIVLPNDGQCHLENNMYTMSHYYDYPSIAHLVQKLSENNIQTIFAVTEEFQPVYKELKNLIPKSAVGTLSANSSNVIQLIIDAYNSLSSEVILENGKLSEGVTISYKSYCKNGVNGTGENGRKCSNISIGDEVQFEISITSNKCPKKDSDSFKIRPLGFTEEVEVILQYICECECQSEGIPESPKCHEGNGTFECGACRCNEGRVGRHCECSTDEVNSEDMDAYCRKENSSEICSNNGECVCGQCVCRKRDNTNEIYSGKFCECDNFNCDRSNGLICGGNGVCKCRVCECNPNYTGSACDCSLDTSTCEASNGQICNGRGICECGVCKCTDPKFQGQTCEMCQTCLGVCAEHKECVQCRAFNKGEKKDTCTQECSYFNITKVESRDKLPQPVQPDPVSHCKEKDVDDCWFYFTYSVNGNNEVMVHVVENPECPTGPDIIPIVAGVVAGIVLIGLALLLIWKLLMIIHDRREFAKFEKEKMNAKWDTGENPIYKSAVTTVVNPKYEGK
Integrin beta-1 (Homo sapiens) + Integrin alpha-4 (Homo sapiens), sequence (P13612 whole entry, looked up): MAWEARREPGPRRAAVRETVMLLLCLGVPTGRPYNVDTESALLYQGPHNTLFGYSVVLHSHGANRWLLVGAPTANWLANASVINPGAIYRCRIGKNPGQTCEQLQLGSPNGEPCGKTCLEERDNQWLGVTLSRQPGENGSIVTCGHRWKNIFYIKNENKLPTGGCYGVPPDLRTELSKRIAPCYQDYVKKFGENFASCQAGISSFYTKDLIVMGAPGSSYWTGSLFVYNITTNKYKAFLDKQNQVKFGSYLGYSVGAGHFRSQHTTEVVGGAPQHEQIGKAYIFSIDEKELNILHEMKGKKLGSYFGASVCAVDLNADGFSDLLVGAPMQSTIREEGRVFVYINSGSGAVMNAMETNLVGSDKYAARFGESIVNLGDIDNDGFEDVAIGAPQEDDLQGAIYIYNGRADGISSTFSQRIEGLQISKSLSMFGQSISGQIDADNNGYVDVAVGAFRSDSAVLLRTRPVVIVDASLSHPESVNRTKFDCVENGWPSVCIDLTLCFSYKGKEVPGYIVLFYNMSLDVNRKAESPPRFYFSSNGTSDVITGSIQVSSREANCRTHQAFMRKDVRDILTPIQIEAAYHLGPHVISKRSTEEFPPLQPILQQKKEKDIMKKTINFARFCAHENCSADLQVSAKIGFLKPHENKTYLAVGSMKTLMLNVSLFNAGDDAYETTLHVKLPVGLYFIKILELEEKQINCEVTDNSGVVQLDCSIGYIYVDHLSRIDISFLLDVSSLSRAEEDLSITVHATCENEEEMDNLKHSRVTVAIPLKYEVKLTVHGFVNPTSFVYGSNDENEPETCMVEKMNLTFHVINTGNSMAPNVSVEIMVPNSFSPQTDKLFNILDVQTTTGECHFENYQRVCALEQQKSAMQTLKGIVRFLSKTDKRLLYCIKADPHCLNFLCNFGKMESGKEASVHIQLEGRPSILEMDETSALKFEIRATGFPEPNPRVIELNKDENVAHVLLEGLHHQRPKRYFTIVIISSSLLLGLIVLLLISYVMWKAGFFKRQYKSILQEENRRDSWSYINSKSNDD
Beta-adrenergic receptor kinase 1 (Homo sapiens), sequence (P25098 whole entry, looked up): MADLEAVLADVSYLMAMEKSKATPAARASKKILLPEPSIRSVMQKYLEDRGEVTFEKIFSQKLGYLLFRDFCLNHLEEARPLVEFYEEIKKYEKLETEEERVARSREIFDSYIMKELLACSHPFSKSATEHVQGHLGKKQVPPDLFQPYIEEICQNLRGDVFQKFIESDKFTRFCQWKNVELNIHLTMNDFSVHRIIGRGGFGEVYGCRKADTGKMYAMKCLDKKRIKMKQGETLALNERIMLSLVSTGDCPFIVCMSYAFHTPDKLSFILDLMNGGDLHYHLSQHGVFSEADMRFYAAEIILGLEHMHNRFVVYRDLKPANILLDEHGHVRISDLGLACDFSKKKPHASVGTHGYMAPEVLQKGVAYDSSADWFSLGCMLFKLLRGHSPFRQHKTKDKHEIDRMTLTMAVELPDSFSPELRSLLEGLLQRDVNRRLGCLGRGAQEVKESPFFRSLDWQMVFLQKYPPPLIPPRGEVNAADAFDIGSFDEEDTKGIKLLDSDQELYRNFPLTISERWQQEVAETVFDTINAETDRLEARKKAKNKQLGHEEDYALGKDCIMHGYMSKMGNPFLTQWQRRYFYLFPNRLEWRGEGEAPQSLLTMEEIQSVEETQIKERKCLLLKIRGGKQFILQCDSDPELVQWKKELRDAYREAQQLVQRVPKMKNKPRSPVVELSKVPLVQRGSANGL

SMILES	percent of DMSO control GFP [1]	GFP response vs DMSO [2]	percent response of DMSO control [3]	GFP response vs DMSO [4]	GFP response, % of DMSO [5]	double positive events [6] [%]	vesicle binding response [6]	inhibition [7]	superoxide response (% of plate) [8]	aptamer binding inhibition [9]	response [10]	inhibition [11]	response [12]	binding (% of control) [13]	efflux inhibition (fraction of control) [14]	inhibition [15]	differentiation response [16]
CSCCC(NC(=O)/C(=C/c1ccc2c(c1)OCO2)NC(=O)c1cccc([N+](=O)[O-])c1)C(=O)O (centres undefined)	93.7% (inactive)	123% (inactive)	101% (inactive)	86.4% (inactive)	91.9% (inactive)	63.7	169% (inactive)	4.52% (inactive)	93.4% (inactive)	4% (inactive)	0.64% (inactive)	-5.32% (inactive)	0.74% (inactive)	105% (inactive)	-0.31 (inactive)	14% (inactive)	-6.55% (inactive)
Cc1ccc(Cl)c(OCCCN(C)Cc2ccccc2)c1	100% (inactive)	96.6% (inactive)	98.3% (inactive)	106% (inactive)	106% (inactive)	64.5	161% (inactive)	13.4% (inactive)	95% (inactive)	2% (inactive)	-6.56% (inactive)	0.6% (inactive)	0.72% (inactive)	112% (inactive)	-0.26 (inactive)	19% (inactive)	-6.96% (inactive)
O=C(OCCN1CCOCC1)c1cccs1	104% (inactive)	98.3% (inactive)	113% (inactive)	94.7% (inactive)	103% (inactive)	64.9	260% (inactive)	-3.57% (inactive)	88.9% (inactive)	2% (inactive)	-11.6% (inactive)	-4.4% (inactive)	0.26% (inactive)	91.9% (inactive)	0.02 (inactive)	1% (inactive)	0.24% (inactive)
COc1ccc(C=O)c(OC)c1	100% (inactive)	98.6% (inactive)	99% (inactive)	99.5% (inactive)	104% (inactive)	60.9	188% (inactive)	26.1% (inactive)	93.3% (inactive)	1% (inactive)	-22.1% (inactive)	62.3% (active)	-1.57% (inactive)	101% (inactive)	0.08 (inactive)	-6% (inactive)	-9.91% (inactive)
COC(=O)c1ccccc1NC(=O)c1ccc(COc2ccc3c(c2)CCC3)cc1	99.6% (inactive)	99.3% (inactive)	90.8% (inactive)	105% (inactive)	94.8% (inactive)	64.4	521% (inactive)	7.85% (inactive)	82.8% (inactive)	5% (inactive)	-3.71% (inactive)	0.16% (inactive)	-3.9% (inactive)	98.9% (inactive)	0.46 (active)	-3% (inactive)	1.22% (inactive)
CC(=O)NC(C(=O)NCC(N)=O)C(C)C (centres undefined) (Ac-[ξV]-Gly-NH2)	104% (inactive)	93% (inactive)	111% (inactive)	95.3% (inactive)	97.3% (inactive)	65.3	195% (inactive)	-7.72% (inactive)	93.7% (inactive)	-2% (inactive)	-7.22% (inactive)	-9.46% (inactive)	0.49% (inactive)	96.9% (inactive)	-0.2 (inactive)	0% (inactive)	13.9% (inactive)
O=C(Cc1c[nH]c2ccccc12)OCCOC(=O)Cc1c[nH]c2ccccc12	104% (inactive)	96.6% (inactive)	110% (inactive)	100% (inactive)	101% (inactive)	60.9	111% (inactive)	-3.77% (inactive)	103% (inactive)	-1% (inactive)	-3.51% (inactive)	-12.4% (inactive)	1.88% (inactive)	99.6% (inactive)	-0.12 (inactive)	-4% (inactive)	-4.57% (inactive)
